Bioassay records (PubChem)
NS1 inh = blocks influenza NS1 protein function; Potency, µM (top dose mostly 46.1 µM); actives 0.4% (n = 270,000); AID 2326; calls by dose curve; note: actives are rising curves; nearly all actives have a fitted effect of over 50% in size
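A cell-based growth assay was used: compounds that relieve NS1-induced slow growth of budding yeast raise OD600. Assay medium was yeast nitrogen base with ammonium sulphate and -URA supplement, pH 6.0, with 2% galactose.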
FBPA Giardia inh = Giardia lamblia aldolase inhibition; purified Giardia FBPA; actives 0.71% (n = 290,000); Potency, µM (titrated, usually from 59.6 µM), most hits filed as inhibitors; A8B2U2; AID 2451; note: nearly all actives have a fitted effect of over 55% in size
Target sequence (A8B2U2 whole entry, looked up): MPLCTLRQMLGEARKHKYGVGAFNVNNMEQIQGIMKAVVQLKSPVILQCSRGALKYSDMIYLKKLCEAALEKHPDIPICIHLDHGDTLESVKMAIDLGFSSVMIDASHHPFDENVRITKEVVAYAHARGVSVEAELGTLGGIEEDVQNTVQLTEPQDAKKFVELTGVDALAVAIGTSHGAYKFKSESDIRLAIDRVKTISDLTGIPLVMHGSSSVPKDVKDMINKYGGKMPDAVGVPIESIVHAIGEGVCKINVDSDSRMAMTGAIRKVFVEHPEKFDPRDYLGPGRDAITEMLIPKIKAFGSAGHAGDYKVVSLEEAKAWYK
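40 nM FBPA preincubated 10 min at RT with compound (up to 57.5 uM final), then substrate plus GAPDH/TPI/NAD/arsenate coupling and diaphorase/resazurin added. Fluorescence read after 20 min at RT, 525/598 nm.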
AmpC detergent = blocks E. coli AmpC beta-lactamase in detergent assay; AmpC hydrolysis of nitrocefin, absorbance 480 nm, 0.01% Triton; Potency, µM (doses to about 114 µM), most hits filed as inhibitors; P00811; actives 0.041% (n = 370,000); note: nearly all actives have a fitted effect of over 25% in size
Target sequence (P00811 whole entry, looked up): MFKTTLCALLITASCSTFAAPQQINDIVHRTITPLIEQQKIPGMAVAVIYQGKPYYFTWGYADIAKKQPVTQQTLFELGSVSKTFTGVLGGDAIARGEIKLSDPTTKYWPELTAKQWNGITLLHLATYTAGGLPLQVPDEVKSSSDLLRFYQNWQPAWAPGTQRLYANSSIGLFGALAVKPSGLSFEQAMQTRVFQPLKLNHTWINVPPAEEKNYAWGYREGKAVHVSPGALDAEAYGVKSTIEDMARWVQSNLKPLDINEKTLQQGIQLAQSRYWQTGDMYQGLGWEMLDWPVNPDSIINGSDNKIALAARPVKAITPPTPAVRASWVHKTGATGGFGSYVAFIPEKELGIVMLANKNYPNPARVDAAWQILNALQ
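AmpC (5.3 nM in the dispensed reagent) in 20 mM phosphate pH 7.0 with 0.01% (detergent screen) or 0.0001% Triton X-100 was preincubated with compounds for 15 min at room temperature. Nitrocefin was then added from an 800 uM solution, and hydrolysis was followed at 480 nm.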
SARS PLpro yeast = inhibitors of SARS-CoV papain-like protease in yeast; S. cerevisiae expressing SARS-CoV PLpro, growth rescue; Potency, µM (highest dose often 32.9 µM), actives largely listed as activators; actives 0.19% (n = 330,000); calls by dose curve; note: nearly all actives have a fitted effect of over 55% in size
AmpC no deterg = inhibitors of E. coli AmpC beta-lactamase without detergent. P00811. AID 485341. Potency, µM (series often up to 57.1 µM), most hits filed as inhibitors. AmpC nitrocefin hydrolysis, absorbance 480 nm, 0.0001% Triton. actives 0.52% (n = 330,000); note: nearly all actives have a fitted effect of over 20% in size
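20 mM phosphate pH 7.0 + 0.01% (detergent screen) or 0.0001% Triton X-100; 5.3 nM AmpC reagent; cpd preinc 15 min RT; nitrocefin (800 uM stock) to start; A480 q20 s × 4 min; Activity was normalised to no-enzyme and no-compound control wells.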
Numbers stand for hits; – = inactive; ? = inconclusive; · = not tested or not shown; [ ] = remark or other dose. An excerpt weighted towards active compounds, which were near 1.4% of everything screened. Unless noted, calls come from the whole dose curve; as a rule, active = well fitted curve in the direction sought with a large enough effect; inconclusive = small, poorly fitted or top-dose-only effect, or another doubt; inactive = no such curve, though single readings can be large; an effect the other way counts as inactive or inconclusive.

SMILES | NS1 inh | FBPA Giardia inh | AmpC detergent | SARS PLpro yeast | AmpC no deterg
CCN(CC)C(=O)CSc1nnc2sc3ccccc3n12 | – | – | – | – | –
NNC(=O)c1cccn(Cc2cccc(C(F)(F)F)c2)c1=O | – | – | – | – | –
COc1ccc(-c2cc(C(=O)Nc3ccc(Br)cc3)no2)cc1 | – | – | – | – | –
COCCCN(C(=S)NC(=O)c1ccc(Br)cc1)c1c(N)n(Cc2ccccc2)c(=O)[nH]c1=O | · | ? | – | – | 5.6µM
Cc1nn(-c2nnc(NC3CCCCC3)nn2)c(C)c1Br | – | – | 100µM | – | –
O=C(CSCc1ccc(Cl)cc1)Nc1ccc2c(c1)OCCO2 | – | – | – | – | 11µM
CSc1ccc(CN(C)CC(=O)Nc2ccc(NC(C)=O)cc2)cc1 | · | – | – | – | –
CSc1cccc(NC(=O)c2ccc(Cl)nc2)c1 | – | · | – | – | –
CC(C)Oc1cccc(C(=O)NC(=S)Nc2cccc(NC(=O)c3ccccc3Cl)c2)c1 | – | – | – | – | 3.2µM
O=C(CSc1nnc2c(n1)[nH]c1ccccc12)Nc1ccc2c(c1)OCO2 | – | – | – | – | 8.9µM
CCN(CC)CCn1c2c(c(SCC(=O)NCc3ccccc3)nc1=O)CCCC2 | · | · | – | – | –
O=C(CSCc1ccc(Cl)cc1)N/N=C/c1ccccc1 | – | 18µM | – | – | –
O=C(/C=C/C#Cc1cccc(NS(=O)(=O)c2ccccc2)c1)NO | · | – | · | · | ·
COc1ccc2[nH]c3c(c2c1)CCN1C(=O)C(CC(=O)NCc2ccco2)C[C@H](C(=O)N2CCCCC2)[C@@]31C (stereo not given in full) | · | · | · | – | –
Cc1nn(CC(=O)N2CCN(C)CC2)c(=O)c2c1sc1ccccc12 | – | – | – | – | –
O=C(NCCc1ccccc1)C1CCN(S(=O)(=O)N2CCC3(CC2)OCCO3)CC1 | – | – | – | – | 0.56µM
COc1ccc(C(=O)/C=C/Nc2ccc([N+](=O)[O-])cc2C)c(OC)c1 | – | – | – | – | 1.3µM
Cc1ccc(-c2nn(-c3ccccc3)cc2C(=O)OCC(=O)Nc2ncc(Cl)cc2Cl)cc1 | – | – | – | – | –
c1ccc(OCCSc2nnc3sc4ccccc4n23)cc1 | – | 18µM | – | – | –
Nc1nc(SCc2ccc(Cl)cc2Cl)nc2nc3c(cc12)CCCC3 | – | – | – | – | 16µM
COc1cccc(NC(=O)c2nc3nc(C)cc(C(F)F)n3n2)c1 | – | – | – | – | 45µM
Cc1ccccc1Nc1nc(CSc2nnnn2-c2ccccc2)cs1 | – | – | – | – | –
Cc1occc1C(=O)Nc1ccc2c(c1)OCCO2 | – | – | – | – | –
Cc1[nH]nc(SCC(=O)N2CCOCC2)c1[N+](=O)[O-] | · | – | – | – | –
O=C1CSC(=S)N1/N=C/c1ccc(O)c(O)c1O | – | 7.9µM | ? | – | ?
SMILES | NS1 inh | FBPA Giardia inh | AmpC detergent | SARS PLpro yeast | AmpC no deterg
CCOC(=O)c1c(C)[nH]c(=S)c(C#N)c1-c1ccc(Cl)cc1 | ? | ? | – | – | 28µM
CC(C)(C)OC(=O)NCCc1nnc(S(=O)(=O)Cc2ccc(Cl)cc2Cl)o1 | – | – | ? | – | 0.32µM
COCCCNS(=O)(=O)c1ccc(Oc2ncc(C(F)(F)F)cc2Cl)cc1 | – | – | – | – | –
CC(NC(=O)Cn1cc(C(F)(F)F)ccc1=O)c1ccc(F)cc1 (stereo not given) | · | – | ? | – | –
CCN(CC)C(=O)c1sc(NC(=O)c2cc(-c3ccc(C)s3)nc3ccccc23)c(C(=O)OC)c1C | – | – | – | – | –
O=C1CCCc2c1sc1nc3n(c(=O)c21)CCCCC3 | – | – | – | – | –
COc1ccc(C(=O)NC(=S)Nc2nnn(C)n2)cc1 | – | 1.8µM | ? | – | –
CCOC(=O)C1CCN(c2cc(=O)n(-c3ccc(OC)cc3)c(=O)[nH]2)CC1 | – | – | ? | – | 3.5µM
COc1cccc(OCCSc2nnc3sc4ccccc4n23)c1 | – | 16µM | – | – | –
O=S(=O)(O)c1cc(O)c2c(O)c(N=Nc3cc(Cl)ccc3O)c(S(=O)(=O)O)cc2c1 | – | ? | – | – | –
COc1cc(/C=C2\C(=O)NC(=O)N(c3ccccc3)C2=O)cc(OC)c1O | – | 10µM | – | – | –
CC(C)N1CCc2c(sc(NC(=O)CCc3ccccc3)c2C(N)=O)C1 | · | – | – | – | –
CC(C)NC[C@@H](O)c1ccc(O)c(O)c1 | – | 7.1µM | – | – | –
Cc1ccc2nc(N=C(N)N)nc(C)c2c1 | – | – | – | – | 10µM
Cc1nnc(N/N=C/c2ccc([N+](=O)[O-])cc2)n1N | · | 16µM | – | – | –
CCC(CC)C(=O)Nc1nnc(S(=O)(=O)N2CCCCCC2)s1 | – | – | – | – | –
Cc1ccccc1NC(=O)COC(=O)C1CC2CCCC(C1)C2=O (stereo not given) | · | · | – | – | –
COc1ccc(C(=O)/C=C/Nc2ccc([N+](=O)[O-])cc2C)cc1OC | – | – | – | – | 2µM
CC1NC2(C(=O)N(Cc3ccccc3)c3ccccc32)C2C(=O)N(c3ccccc3)C(=O)C12 (stereo not given) | – | – | ? | – | 11µM
N=C1SC(c2ccccc2)C(=O)N1c1ncc(Cc2ccccc2Cl)s1 (stereo not given) | – | – | – | – | 16µM
O=C(COC(=O)CCN1C(=O)/C(=C\C=C\c2ccccc2)SC1=S)Nc1ccc(Br)cc1 | – | – | – | – | 18µM
CCOC(=O)c1oc2c(C)c(O)ccc2c(=O)c1-c1nncn1-c1ccccc1 | – | – | – | – | –
CN1CC[C@@]2(C)c3cc(O)ccc3N(C)[C@@H]12 | · | 4.5µM | · | · | ·
COc1ccc(/C=N/NC(=S)Nc2ccccc2)cc1COc1ccc(F)cc1F | – | – | – | – | 18µM
CCCCCCN(C(=O)CCCCCN1C(=O)NC(c2ccc(C(C)(C)C)cc2)C(C(=O)OCc2ccccc2)=C1C)C(C(=O)NCCCC)c1ccc(OCC(=O)OC)c(C(=O)OC)c1 (stereo not given) | 8.9µM | – | – | – | –
SMILES | NS1 inh | FBPA Giardia inh | AmpC detergent | SARS PLpro yeast | AmpC no deterg
CC1CCN(c2cc(N3CCOCC3)c([N+](=O)[O-])cc2F)CC1 | – | – | – | – | –
Cn1nnc(NC(=O)c2ccco2)n1 | – | – | – | – | –
COc1cc(/C=C2\C(=O)NC(=O)N(c3ccccc3)C2=O)c([N+](=O)[O-])cc1OC | ? | ? | – | – | –
CC(C)(C)c1ccc(C(=O)NC(=S)NCC2CCCO2)cc1 (stereo not given) | – | – | – | 13µM | –
CCOC(=O)c1oc2nc(C)c3c(c2c1N)CC(C)(C)OC3 | – | – | – | – | –
O=C(CSc1ccc(-c2ccco2)nn1)N1CCCCC1 | · | 13µM | – | – | –
CSc1nc2cc(Cl)ccc2s1 | – | – | – | – | –
CNC(=O)Oc1ccc2c(c1)[C@]1(C)CCN(C)C1N2C (stereo not given in full) | · | · | ? | · | –
Cc1ccccc1NC(=O)Cc1nc(COC(=O)c2ccc(Cl)c(S(N)(=O)=O)c2)cs1 | · | · | – | – | 35µM
CC(C)(C)c1ccc(C(=O)NNC(=S)NCC2CCCO2)cc1 (stereo not given) | – | – | – | – | –
